Reference: PubChem BioAssay (NCI)
About 83,000 compounds went through this panel and 20% of them were active in at least one assay; those are over-represented in the sample as a whole.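 How to read the values: 0–100, growth inhibition (40 = 60% inhibited); 0, no net growth; -100 to 0, cell death (-40 = 40% of starting cells died; -100 = all dead).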 Values without a mark were called inactive. Activity calls are given as the source filed them. Rule for the calls: active = growth percent below 10; inactive = the rest.

Columns and labels:
Assay in all cases: NCI-60 one-dose screen, 48 h (100 = growth as untreated, 0 = no growth, -100 = all killed)
Details in all cases: 10 µM
SR leukemia = system: SR leukemia
RPMI-8226 leukemia = system: RPMI-8226 leukemia
OVCAR-8 ovarian = system: OVCAR-8 ovarian
OVCAR-5 ovarian = system: OVCAR-5 ovarian
OVCAR-4 ovarian = system: OVCAR-4 ovarian
SK-OV-3 ovarian = system: SK-OV-3 ovarian
IGROV1 ovarian = system: IGROV1 ovarian
OVCAR-3 ovarian = system: OVCAR-3 ovarian
HS 578T breast = system: HS 578T breast
NCI/ADR-RES ovarian = system: NCI/ADR-RES ovarian
T-47D breast = system: T-47D breast
MDA-MB-435 melanoma = system: MDA-MB-435 melanoma
SW-620 colon = system: SW-620 colon
MCF7 breast = system: MCF7 breast
HCT-116 colon = system: HCT-116 colon
HCC-2998 colon = system: HCC-2998 colon
KM12 colon = system: KM12 colon

SMILES: CCCCCCCCCCOC(c1ccccc1)c1ccccc1
- growth (SR leukemia): 93.7%
- growth (RPMI-8226 leukemia): 96%
- growth (OVCAR-8 ovarian): 103%
- growth (OVCAR-5 ovarian): 88.7%
- growth (OVCAR-4 ovarian): 99.8%
- growth (SK-OV-3 ovarian): 96.6%
- growth (IGROV1 ovarian): 73.7%
- growth (OVCAR-3 ovarian): 99.5%
- growth (HS 578T breast): 99.7%
- growth (NCI/ADR-RES ovarian): 86.1%
- growth (T-47D breast): 77.1%
- growth (MDA-MB-435 melanoma): 99%
- growth (SW-620 colon): 98.1%
- growth (MCF7 breast): 91.1%
- growth (HCT-116 colon): 58.6%
- growth (HCC-2998 colon): 99%
- growth (KM12 colon): 89.1%

SMILES: CCOS(=O)(=O)c1c(C(C)C)cc(C(C)C)cc1C(C)C
- growth (SR leukemia): 85.1%
- growth (RPMI-8226 leukemia): 119%
- growth (OVCAR-8 ovarian): 103%
- growth (OVCAR-5 ovarian): 90.6%
- growth (OVCAR-4 ovarian): 120%
- growth (SK-OV-3 ovarian): 108%
- growth (IGROV1 ovarian): 93.5%
- growth (OVCAR-3 ovarian): 103%
- growth (HS 578T breast): 103%
- growth (NCI/ADR-RES ovarian): 103%
- growth (T-47D breast): 115%
- growth (MDA-MB-435 melanoma): 99.1%
- growth (SW-620 colon): 98.3%
- growth (MCF7 breast): 91.4%
- growth (HCT-116 colon): 104%
- growth (KM12 colon): 104%

SMILES: O=C1c2ccccc2C(=O)c2c1ccc(C(Br)Br)c2Cl
- growth (SR leukemia): -51.2% (active)
- growth (RPMI-8226 leukemia): -15.5% (active)
- growth (OVCAR-8 ovarian): 17.1%
- growth (OVCAR-5 ovarian): 104%
- growth (OVCAR-4 ovarian): 35.5%
- growth (SK-OV-3 ovarian): 93.4%
- growth (IGROV1 ovarian): -43.2% (active)
- growth (OVCAR-3 ovarian): -13.8% (active)
- growth (HS 578T breast): 85.6%
- growth (NCI/ADR-RES ovarian): 64.6%
- growth (T-47D breast): 22.7%
- growth (MDA-MB-435 melanoma): 60%
- growth (SW-620 colon): -23.4% (active)
- growth (MCF7 breast): 2.06% (active)
- growth (HCT-116 colon): -62.7% (active)
- growth (HCC-2998 colon): 87.4%
- growth (KM12 colon): 47.5%

SMILES: Cc1ccc(NCCN(C)CC(C)O)c2c(=O)c3ccc(Cl)cc3sc12 (stereo unspecified)
- growth (SR leukemia): -28.9% (active)
- growth (RPMI-8226 leukemia): -8.72% (active)
- growth (OVCAR-8 ovarian): 58.1%
- growth (OVCAR-5 ovarian): 77.9%
- growth (OVCAR-4 ovarian): 67.9%
- growth (SK-OV-3 ovarian): 91.6%
- growth (IGROV1 ovarian): 39.8%
- growth (OVCAR-3 ovarian): 73.3%
- growth (HS 578T breast): 58.6%
- growth (NCI/ADR-RES ovarian): 57.8%
- growth (T-47D breast): 49.7%
- growth (MDA-MB-435 melanoma): -49% (active)
- growth (SW-620 colon): -46.4% (active)
- growth (MCF7 breast): 17.4%
- growth (HCT-116 colon): -48.8% (active)
- growth (HCC-2998 colon): 18%
- growth (KM12 colon): 43.7%

SMILES: CC(CN(C)C)Oc1ccc(OC(C)CN(C)C)c2c1C(=O)c1ccccc1C2=O (stereo unspecified)
- growth (SR leukemia): 20.7%
- growth (RPMI-8226 leukemia): 41.4%
- growth (OVCAR-8 ovarian): 30.1%
- growth (OVCAR-5 ovarian): 63.6%
- growth (OVCAR-4 ovarian): 72%
- growth (SK-OV-3 ovarian): 45.1%
- growth (IGROV1 ovarian): 37.3%
- growth (OVCAR-3 ovarian): 55%
- growth (HS 578T breast): 70%
- growth (NCI/ADR-RES ovarian): 94.5%
- growth (T-47D breast): 77.7%
- growth (MDA-MB-435 melanoma): 46.1%
- growth (SW-620 colon): 27.9%
- growth (MCF7 breast): 16.1%
- growth (HCT-116 colon): 14.2%
- growth (HCC-2998 colon): 57.4%
- growth (KM12 colon): 51.1%

SMILES: C=CCSC(CC)(CC)C(=O)NC
- growth (SR leukemia): 99.3%
- growth (RPMI-8226 leukemia): 101%
- growth (OVCAR-8 ovarian): 105%
- growth (OVCAR-5 ovarian): 104%
- growth (OVCAR-4 ovarian): 109%
- growth (SK-OV-3 ovarian): 105%
- growth (IGROV1 ovarian): 113%
- growth (OVCAR-3 ovarian): 112%
- growth (HS 578T breast): 106%
- growth (NCI/ADR-RES ovarian): 107%
- growth (T-47D breast): 102%
- growth (MDA-MB-435 melanoma): 109%
- growth (SW-620 colon): 103%
- growth (MCF7 breast): 94.6%
- growth (HCT-116 colon): 94%
- growth (HCC-2998 colon): 102%
- growth (KM12 colon): 104%

SMILES: Cc1ccc(NC(=O)N2CCCCC2)cc1[N+](=O)[O-]
- growth (SR leukemia): 39.3%
- growth (RPMI-8226 leukemia): 41.7%
- growth (OVCAR-8 ovarian): 72.2%
- growth (OVCAR-5 ovarian): 101%
- growth (OVCAR-4 ovarian): 111%
- growth (SK-OV-3 ovarian): 112%
- growth (IGROV1 ovarian): 87.3%
- growth (OVCAR-3 ovarian): 115%
- growth (HS 578T breast): 54.8%
- growth (NCI/ADR-RES ovarian): 95.4%
- growth (T-47D breast): 121%
- growth (SW-620 colon): 73.3%
- growth (MCF7 breast): 92.9%
- growth (HCT-116 colon): 94.7%
- growth (HCC-2998 colon): 103%
- growth (KM12 colon): 111%

SMILES: CN(C)CCN(Cc1ccccc1)c1ccc2ccccc2n1
- growth (SR leukemia): 98.6%
- growth (RPMI-8226 leukemia): 89.5%
- growth (OVCAR-8 ovarian): 102%
- growth (OVCAR-5 ovarian): 95%
- growth (OVCAR-4 ovarian): 97.4%
- growth (SK-OV-3 ovarian): 97.2%
- growth (IGROV1 ovarian): 95.1%
- growth (OVCAR-3 ovarian): 103%
- growth (HS 578T breast): 92.4%
- growth (NCI/ADR-RES ovarian): 94.2%
- growth (T-47D breast): 86.3%
- growth (MDA-MB-435 melanoma): 94.4%
- growth (SW-620 colon): 91.8%
- growth (MCF7 breast): 86.7%
- growth (HCT-116 colon): 90.4%
- growth (HCC-2998 colon): 97.5%
- growth (KM12 colon): 101%

SMILES: Cc1c2c(nn1C(=O)c1nn(-c3ccc(Cl)cc3)cc1O)-c1ccccc1CC2
- growth (SR leukemia): -39.9% (active)
- growth (RPMI-8226 leukemia): -35.3% (active)
- growth (OVCAR-8 ovarian): 6.41% (active)
- growth (OVCAR-5 ovarian): 40.8%
- growth (OVCAR-4 ovarian): 15.6%
- growth (SK-OV-3 ovarian): 13%
- growth (IGROV1 ovarian): 17.8%
- growth (OVCAR-3 ovarian): -3.9% (active)
- growth (HS 578T breast): 71.5%
- growth (NCI/ADR-RES ovarian): 6% (active)
- growth (T-47D breast): 1.65% (active)
- growth (MDA-MB-435 melanoma): 34.3%
- growth (SW-620 colon): 32.4%
- growth (MCF7 breast): 12.4%
- growth (HCT-116 colon): 7.08% (active)
- growth (HCC-2998 colon): 9.3% (active)
- growth (KM12 colon): 29.5%
